Assay outcomes: PubChem, National Center for Advancing Translational Sciences (NCATS)
Most compounds without a hit are left out; they make up all but 10% or so of the library.
Six1-Eya2 blk: qHTS Assay for Inhibitors of the Six1/Eya2 Interaction; Homeobox protein SIX1 (Homo sapiens) + Protein phosphatase EYA2 (Homo sapiens), …; AlphaScreen GST-Six1/His-Eya2 binding, biochemical; stronger effect = lower value; activity change, % (concentration not given with the values); hit rate 0.56% among 360,000; AID 651725, 2012; in the data active means activity change below about -65%; inconclusive means mostly about -30% to -63%; further: on the % scale 0 is the no-effect control and ±100 the full control effect
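Compounds are tested against tagged Six1 and Eya2 proteins bridged by glutathione donor and nickel acceptor beads; after a one-hour incubation at 37 °C without light, AlphaScreen emission is recorded.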
JMJD2A Tudor inh: qHTS Assay for Inhibitors of JMJD2A-Tudor Domain; AlphaScreen JMJD2A-Tudor / H3K4me3 peptide binding; Potency, µM (top dose mostly 114 µM), inactives show at the top dose activity change, negative = inhibition, most hits filed as inhibitors; hit rate 4.4% among 390,000; Lysine-specific demethylase 4A (Homo sapiens), O75164; further: potency means the concentration at half of the fitted maximal effect; on the % scale 0 is the no-effect control and ±100 the full control effect; nearly all actives have a fitted effect of over 50% in size
Target sequence (O75164 whole entry, looked up, the tested form may be a part): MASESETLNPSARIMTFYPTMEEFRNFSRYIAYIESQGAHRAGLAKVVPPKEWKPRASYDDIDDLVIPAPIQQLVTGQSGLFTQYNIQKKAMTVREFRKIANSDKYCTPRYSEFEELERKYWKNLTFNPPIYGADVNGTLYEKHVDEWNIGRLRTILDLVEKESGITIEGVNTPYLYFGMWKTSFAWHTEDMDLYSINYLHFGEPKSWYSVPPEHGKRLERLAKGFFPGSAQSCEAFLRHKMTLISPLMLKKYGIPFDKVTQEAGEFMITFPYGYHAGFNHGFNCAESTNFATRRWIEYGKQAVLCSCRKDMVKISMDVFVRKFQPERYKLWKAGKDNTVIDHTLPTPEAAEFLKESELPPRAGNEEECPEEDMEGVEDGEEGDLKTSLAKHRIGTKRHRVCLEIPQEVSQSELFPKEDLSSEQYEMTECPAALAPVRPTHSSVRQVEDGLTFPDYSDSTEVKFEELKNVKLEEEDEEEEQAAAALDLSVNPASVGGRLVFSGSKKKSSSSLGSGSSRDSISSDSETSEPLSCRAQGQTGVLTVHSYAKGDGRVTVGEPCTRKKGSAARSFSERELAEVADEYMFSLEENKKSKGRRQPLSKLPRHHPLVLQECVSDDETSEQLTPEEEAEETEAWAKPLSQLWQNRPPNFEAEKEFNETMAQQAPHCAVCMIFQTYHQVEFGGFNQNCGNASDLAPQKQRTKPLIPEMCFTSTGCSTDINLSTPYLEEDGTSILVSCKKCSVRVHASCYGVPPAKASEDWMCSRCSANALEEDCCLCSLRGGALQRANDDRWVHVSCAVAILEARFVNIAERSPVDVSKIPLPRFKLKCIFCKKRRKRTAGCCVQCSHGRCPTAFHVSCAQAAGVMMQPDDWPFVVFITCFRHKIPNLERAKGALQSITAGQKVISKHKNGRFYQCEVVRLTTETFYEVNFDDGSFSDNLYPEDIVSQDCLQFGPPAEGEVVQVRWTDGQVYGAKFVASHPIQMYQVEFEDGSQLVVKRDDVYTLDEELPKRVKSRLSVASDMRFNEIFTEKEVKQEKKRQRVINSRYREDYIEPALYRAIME
G9a inh: qHTS Assay for Inhibitors of Histone Lysine Methyltransferase G9a | Histone-lysine N-methyltransferase EHMT2 (Homo sapiens), Q96KQ7 | G9a H3K9 monomethylation, AlphaScreen, 2 h | Potency, µM (top dose mostly 102 µM), for the others: at the highest dose activity, negative = inhibition, usual class: inhibitors | hit rate 8.8% among 350,000 | AID 504332, 2011; further: potency means the concentration at half of the fitted maximal effect; on the % scale 0 is the no-effect control and ±100 the full control effect; nearly all actives have a fitted effect of over 75% in size
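AlphaScreen detection with an anti-monomethyl H3K9 antibody quantified product after a 2 h room-temperature reaction containing 500 nM biotinylated H3K9 peptide, 20 µM SAM and 20 nM enzyme, which had been preincubated 15 min with compound.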
HP1b binding inh: HTS for Inhibitors of HP1-beta Chromodomain Interactions with Methylated Histone Tails | Chromobox protein homolog 1 (Homo sapiens), P83916 | AlphaScreen HP1-beta / biotin-H3K9me3 peptide binding | Potency, µM (top dose mostly 114 µM), for the others: at the highest dose activity change, negative = inhibition, actives largely listed as inhibitors | hit rate 0.56% among 390,000 | AID 540317, 2011; further: potency means the concentration at half of the fitted maximal effect; nearly all actives have a fitted effect of over 70% in size
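Compound inhibition of the preformed complex between 50 nM HP1-beta and 50 nM biotinylated H3K9me3 peptide was read by AlphaScreen. Buffer was PBS pH 7.4 with 0.01% Tween-20. Incubations ran 30 min at room temperature, with 10 ug/mL donor/acceptor beads.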
CtBP-E1A inh: qHTS Assay for Inhibitors of the CtBP/E1A Interaction. CtBP / adenovirus E1A interaction (AlphaScreen). AlphaScreen GST-E1A/His-CtBP binding, 1536-well; stronger effect = lower value. activity change, % (no concentration beside the values). hit rate 0.49% among 340,000; in the data active means activity change below about -65%; inconclusive means mostly about -30% to -63%; further: on the % scale 0 is the no-effect control and ±100 the full control effect
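GST-E1A and His-tagged CtBP (125 nM each as 5X stock) were preincubated with pin-transferred compound for 2 h at 37 °C in the dark, then glutathione donor and nickel acceptor beads were added for 1 h before AlphaScreen reading.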
BAZ2B inh: qHTS Assay for Inhibitors of BAZ2B; Bromodomain adjacent to zinc finger domain protein 2B (Homo sapiens), Q9UIF8; AlphaScreen BAZ2B-H3K14Ac peptide displacement; Potency, µM (highest dose often 114 µM), for the others: at the highest dose activity change, negative = inhibition, most hits filed as inhibitors; hit rate 4.4% among 360,000; AID 504333, 2011; further: potency means the concentration at half of the fitted maximal effect; on the % scale 0 is the no-effect control and ±100 the full control effect; nearly all actives have a fitted effect of over 60% in size
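In this displacement format the biotinylated H3(5-23) peptide acetylated at Lys14 serves as ligand at 50 nM, with BAZ2B at 50 nM in PBS pH 7.4 containing 0.01% Tween-20. Donor and acceptor beads are 10 ug/mL final.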
Active calls of the source: *; u = inconclusive; x = not tested or not shown; ! = not active in a repeat; [ ] = another dose, or the depositor's remark. Unless noted, the call rests on the fitted dose curve; in most records, active means well fitted inhibition curve with a large enough effect; inconclusive means small, poorly fitted or top-dose-only effect; inactive means no such curve, though single readings can be large or run the other way.

SMILES | Six1-Eya2 blk | JMJD2A Tudor inh | G9a inh | HP1b binding inh | CtBP-E1A inh | BAZ2B inh
CC(=O)Nc1nnc(-c2c(-c3ccccc3Cl)noc2C)o1 | -13 | 18µM* | -37% | 15% | -9 | u
COc1ccc(/C=N/OCC(=O)Nc2nc3ccccc3s2)cc1OC | -15 | 50µM* | 7% | -1% | 3 | -2%
O=C(CCN1CCOCC1)c1ccccc1 | -3 | -8% | 45µM* | 37% | -7 | 2%
Cc1cc(C)cc(-n2ccnc2SCC(=O)Nc2nnc(C)s2)c1 | x | -19% | -16%[59 µM] | 24%[57 µM] | x | -22%
Cc1c(Cl)cccc1NC(=O)CCC(=O)N/N=C/c1ccc[nH]1 | -2 | -29% | 18µM* | 2% | -7 | 5%
NC(=O)c1ccc(NC(=O)COC(=O)c2cc3c(s2)CCC3)cc1 | -14 | u | x | u | -20 | x
Cc1ccc(-n2cccc2C(=S)N=P(N(C)C)(N(C)C)N(C)C)cc1 | -11 | 35µM* | u | -27% | 5 | u
COC(=O)c1c(-c2cccs2)csc1NC(=O)c1ccc(OC)c(OC)c1 | x | -33% | 2.8µM* | u | x | -27%
O=C1C(Nc2ccc(O)cc2)=C/C(=N/S(=O)(=O)c2cccs2)c2ccccc21 | -77* | 20µM* | 11µM* | u | u | 7.9µM*
COCCCNC(=O)CCCCn1c(=O)c2ccccc2n(CC(=O)Nc2ccc(C)cc2C)c1=O | x | -16% | 4%[59 µM] | 32% | x | -5%
S=C(Nc1cccnc1)NC1CC2CCC1C2 (stereo not given) | 2 | -6% | x | 49% | 2 | 71µM*
CNC(=O)c1ccc(NC(=O)CCNC(=O)Nc2ccccc2)cc1 | -1 | -1% | 45µM* | 38% | 6 | -2%
O=C(Nc1cccc(S(=O)(=O)N2CCCCC2)c1)c1ccc2ncsc2c1 | u | 28µM* | u | 7% | -22 | 56µM*
COc1ccc(/C=N/n2cnc3c(sc(=S)n3-c3ccccc3)c2=O)cc1 | 11 | -13% | 48% | 62% | 8 | 8%
COc1ccc(OCCOC(=O)CNC(=O)c2cccc(C)c2)cc1 | 12 | -2% | 50µM* | 13% | 0 | 13%
COc1cccc(C(=O)Nc2nc3nc(C)c(Cc4ccccc4)c(=O)n3[nH]2)c1 | x | -28% | u | 38% | x | -38%
